Reference: PubChem BioAssay
Entries with a potency or affinity are not part of this list. A number with no mark means an inactive call. Calls of active or inactive are those of the source.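 Rule for the calls: active = a fitted half-maximal concentration no higher than twice the top valid tested dose, with signal falling as cells die; inconclusive = flat curve between -70% and -30%, or poor fit; inactive = the rest, including signal rising instead of falling.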

Experiment: viability loss in HeLa cells – cell-based, ATP luminescence, cherry-pick samples, cytotoxicity control, dose response (AID 687004);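 note: 0% = neutral control median and -100% = staurosporine 10 µM control median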
Settings: ATP luminescence (CellTiter-Glo), 48 h; series mostly up to 26 µM; activity change, negative = cytotoxicity: at the top concentration

For `COC(=O)C1=C(C)N(Cc2ccccc2)C(=S)NC1c1cccc(OC)c1` (stereo unspecified), the outcome was “inactive”.
In the case of `COC(=O)C1=C(C)N(CC(C)C)C(=S)NC1c1cccc(F)c1` (stereo unspecified), the outcome is reported as “inactive”.
With `COC(=O)C1=C(C)N(Cc2ccc(F)cc2)C(=S)NC1c1cccc(Cl)c1` (stereo unspecified) the outcome was “inactive”.

In order of falling “activity change, negative = cytotoxicity” value:
1. CCc1ccc(C(C)NC(=S)NCc2ccc(F)cc2)cc1 (stereo unspecified)  15.5%
2. C[C@H](CO)N1C[C@H](C)[C@@H](CN(C)Cc2ccc(Oc3ccccc3)cc2)Oc2ccc(NS(=O)(=O)c3cn(C)cn3)cc2CC1=O  13%
3. O=C(CN(c1ccc(F)cc1)S(=O)(=O)c1ccccc1)N1CCOCC1  3.94%
4. S=C(Nc1ccccc1Oc1ccccc1)Nc1cccc(Cl)c1Cl  2.89%
5. O=C(CSc1ncnc2c1cnn2-c1cccc(Cl)c1)NCC1CCCO1 (stereo unspecified)  2.83%
6. Cc1c(C(=O)NC(=S)Nc2ccccc2N2CCCC2)cccc1[N+](=O)[O-]  1.06%
7. COc1cc(OC)c(N(C)C(=O)c2cn(C)c(=O)c3cc(OC)c(OC)cc23)cc1Cl  0.016%
8. COC(=O)C1=C(C)N(Cc2ccc(Cl)cc2)C(=S)NC1c1ccc(OC)cc1 (stereo unspecified)  -0.047%
9. COC(=O)C1=C(C)N(Cc2ccc(Br)cc2)C(=S)NC1c1ccc(OC)cc1 (stereo unspecified)  -0.601%
10. Cc1cc(Cl)ccc1NC(=S)NCc1ccc(F)cc1  -1.02%
11. COc1ccccc1C#Cc1ccc2c(c1)O[C@H](CN(C)C(C)=O)[C@H](C)CN([C@@H](C)CO)S2(=O)=O  -2.25%
12. S=C(Nc1ccccc1)Nc1cc(Cl)ccc1Oc1ccccc1  -5.43%
13. COC(=O)C1=C(C)N(Cc2ccc(Cl)cc2)C(=S)NC1c1ccccc1 (stereo unspecified)  -8.43%
